Data as given in the OligoGym collection.

target: LIMK2; experiment: pooled miR-30 sensor sort-seq; sequence = guide strand; settings: shRNA
Note: reference of the scale not given here.

Sequence | sensor-assay potency score (higher = more potent)
TTGTCCAACTTGATGAGGCAGT | -0.14
TCGAGTAACAGATTCCTCCTGG | 1.05
TTTCTTTCGTCCACACACTTGA | 0.0479
TTCTGAGATCTCCTCTTCCTGG | -0.852
ATGAACTTGAGCACATTGGGGT | -0.105
TCGTTGACAGTCCTGTACCATA | -1.6

target: LIN54; experiment: as above; settings: shRNA

Sequence | sensor-assay potency score (higher = more potent)
TTTTAAGACATCCTGATCGTTT | -0.141
TTAGTAAGTACTACACAGGAAG | -0.992
TTTCTTTAAAAGATAGTCCTTT | 0.288
TTATGTAACATTCTGTCTGCAG | 0.565
TAGTCTTTTAAAATCATTGAAT | -0.779
TAAACATACTAGATTGAGGTGC | -0.0512
TACAATTTCAAACACAGTGATT | -0.963
TACAACTATAGAGTCCTTGTAG | 0.323
TTTACAAGCAAAACATTCGTAA | -0.274
TTGTCTGTCCTGTAACTGCTTT | -0.449

target: LIN7C; experiment: as above; settings: shRNA

Sequence | sensor-assay potency score (higher = more potent)
TAGCGTTCGCTCTCACTTCAGG | -0.712
TTTCTTCTAAGACTTTGGGTGT | -0.276
TCTACAAATATCTCTCTCCAGC | -1.02
TCTATCAGCAATTCCACCTGGA | 1.09
TAATATTGAATCCAAGGCCCTC | -0.834
TTTTCTTACAATCATTGGCATT | -1.46
TTTTGGTAGCTCAACAACTCGA | -0.544
TAACCTTTCCTTGTGCGGCTTT | 0.0216
TTCACTTTGAAGGACTCTTTGC | -0.329
TTGCTCTACAAATATCTCTCTC | -0.491

target: LINGO4; experiment: as above; settings: shRNA

Sequence | sensor-assay potency score (higher = more potent)
TAGCTCCTGGAGCCGCACCAGG | -1.44
TTATCTGCCACATCCAGGAGGT | -0.12
TTTGACCCGACCTTTGCCCTTG | -0.241
TTGAGAGCTGGTTGTAGCTGAG | -0.0336
TTCCACCTGGATGACTTCCAGC | -1.16
TTGCCAGACAGCCTCAAGGTGA | -1.39
TCTAGGACCCTTACTCTCCCAG | -0.898
TAGCTGAGGTCCAATTCCTGGA | -0.789
TGAGGTGGTACAGTGCTTGGAA | 0.431
ATATCCAGTTCTCTAAGCCTTA | -0.907
ATCTAGGAAGAGAACAATCTGG | -0.599
TGTGATGTTTGACCCGACCTTT | -0.94
